Here are results for 69 sequences from PubChem BioAssay AID1508600 (Functional Genomics Laboratory (NCATS/FGL), 2020).

In all, about 53,000 sequences went through this assay and about 3,700 (7%) were called active.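 The calls were made as follows: active = gene knockdowns whose robust z-score for IL-1 alpha signal is at least 2 or at most -2, so actives lie on both sides; inactive = the rest.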 Shown is part of a subset that was picked to be rich in actives.

This assay in a line: Components of the Cytosolic LPS Sensing Pathway: Gene Identification via Genome-wide siRNA Screen.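 Also: robust z of the log signal after scaling to non-targeting control siRNA wells of the plate.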 As to conditions: RAW264.7 macrophages, IL-1a HTRF, actives lie on both sides, screened at 100 nM (by protocol), cells primed 5 h with Pam3CSK4 first. Put shortly:
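Cells (RAW264.7, 1×10^4 per well) were transfected with siRNA at 100 nM and cultured 48h at 37 degrees C. Pam3CSK4 was added for 5 hours; LipidA transfection followed for 24 hour. IL-1a was then measured by HTRF.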
As to GCAAAUUCCAGUGAAAGCCTT against Papola, the z-score is 1.12 (inactive).

For GCUGUAUCCAGCUUUUCGGTT against Tcf3, the z-score is -0.43 (inactive).

Consider GGCUUAAUUGCUAGCCAAGTT against Slc7a13, for which the z-score was 0.849 (inactive).

As for GGGUGCAUCCCAUUCUCUUTT against Pld1, the z-score is -0.0755 (inactive).

Regarding GCGUACGUUCUCCUAACAUTT against Hbs1l, the z-score was -1.9 (inactive).

As to GGACUCAUUGACUUCAUCATT against Atg12, the z-score was -1.8 (inactive).

In the case of GGUGGUUUGUGAUGAAAAUTT against Pabpc1, the z-score was 2.11 (active).

CGACAAUCGACAAUCGUGCTT against Acta1: the z-score is -0.817 (inactive).

As for GGACUUCAGAGUGGACAUUTT against Sec16b, the z-score is -0.19 (inactive).

As for GCUUCGGAAUCGGUUACCATT against Alg2, the z-score was -1.28 (inactive).

In the case of GGUCAUUGGCACCAACAAGTT against Tgfbi, the z-score is -0.722 (inactive).

Turning to GCCCUUUGACAAUUUGUUUTT against Stra6l, the z-score was -0.661 (inactive).

On to GCAGCUUUAGGUCCAUUCGTT against Pkd2l2, for which the z-score was -0.696 (inactive).

Regarding GCAUUACUUUAAGCCAUAUTT against Rbl1, the z-score was 3.57 (active).

Consider GGCAGAUUCUAAAUAUAGCTT against Itga9, for which the z-score was -0.52 (inactive).

In the case of CCAGAUGACAAUGAGUCAGTT against Ss18, the z-score was -0.197 (inactive).

Regarding GCUUGCUUAUGGCCUAUUATT against Ucma, the z-score was -2.05 (active).

Take GGAAACCUGAUUAUCAUCATT against Olfr791: the z-score is -0.337 (inactive).

As to GGAACUACUACUCACCUAUTT against Trhr, the z-score is -0.776 (inactive).

With GGCAUGGAGAGAAGAAAAGTT against Rassf7, the z-score was -0.433 (inactive).

Turning to GCUCUUGCUACUUUUUUCUTT against Olfr823, the z-score is -0.108 (inactive).

Consider GGUAUACACAUGAAAACCATT against Ccdc137, for which the z-score is -0.548 (inactive).

For the sequence CCACCAAUGAUUUGAUGCATT against Gpr75, the z-score is -0.0162 (inactive).

For GGGUUUCAUUAAAUUUCCUTT against Cyp2g1, the z-score is -2.06 (active).

GGUGGUCUUCAAGUCUGACTT against Cdcp2: the z-score is 1.95 (inactive).

Regarding CCAUCCAUAUGAACUAUGATT against Slc30a4, the z-score was -1.5 (inactive).

For GGGAAAACACAAAGAAGAATT against Angpt1, the z-score was 0.307 (inactive).

Regarding GGCUGUCAUACUUUCAGGGTT against Hyal5, the z-score was 2.51 (active).

For the sequence GGUAACAAUCACCAUAUUCTT against 1700029F12Rik, the z-score was -1.94 (inactive).

Regarding GGAUUAUCAUGGUUUGAUCTT against Elp4, the z-score was 0.938 (inactive).

As for GGCCAUCCGCAUUUUUUCCTT against Mex3b, the z-score is -0.34 (inactive).

For the sequence GCCAUAUGAUAAUAUAGAGTT against Gbp6, the z-score is -0.574 (inactive).

As to GCCUUUCCACCGAUGAAAUTT against Dpyd, the z-score was -0.473 (inactive).

With GCUUAUAAAAGACUUACUGTT against Sec24b, the z-score was 0.414 (inactive).

As for GGAUGAUCACAAAGGUAUATT against 4632404H12Rik, the z-score was 0.0665 (inactive).

In the case of GCUGUGCCCUAAAGACUGGTT against Clec2m, the z-score was 2.27 (active).

In the case of GCCGAGAUGGUCAUAAGCUTT against Rbbp5, the z-score is 1.99 (inactive).

Consider CCUAAAAGCAGGCCAAAAUTT against Dhx29, for which the z-score was -1.26 (inactive).

As for GCUUGGUGUAAUCAUGCGCTT against Prl7d1, the z-score was 0.314 (inactive).

In the case of GGGUACCUGUGGUUUUUGUTT against Hdhd5, the z-score was -0.481 (inactive).

Regarding GGCAGUCACUGGCUAAAUGTT against Ugt2a1, the z-score was 2.13 (active).

Consider GGGCAUAUGAGAUUUAUUATT against Trappc2, for which the z-score was -0.423 (inactive).

For AGAGCAAAAACUCGAGCACTT against Sox15, the z-score was -0.253 (inactive).

Consider GGACAAAGCAAUCCACAUCTT against Wdr55, for which the z-score was -0.564 (inactive).

Regarding GGAGCGAUUUGCUGGUGUGTT against Rps16, the z-score was 1.19 (inactive).

Regarding GCCAACAGUACUUUGUUAATT against Chordc1, the z-score was 0.589 (inactive).

For the sequence GGAAAAUAAGCUAAGGAAGTT against Peg12, the z-score is -0.018 (inactive).

As to GCACCUCCUUAUGUGUCAUTT against Chrm2, the z-score is 0.729 (inactive).

For CGUUAAUUGCCCUCAAAGATT against Spon1, the z-score is 1.03 (inactive).

On to GGUUUUGUUAAAGAAGACGTT against 4833439L19Rik, for which the z-score was -2.25 (active).

With GGCCGACAAUUUGUCAGUUTT against Uaca, the z-score was -1.19 (inactive).

On to GGUGAUCCUAAGAAAGUCCTT against Ireb2, for which the z-score was 1.07 (inactive).

For the sequence GGCUUUGAAACAUAAGAACTT against Zfp472, the z-score is -0.553 (inactive).

Consider CGCCAAAAGUUCUUGCCAUTT against Olfr618, for which the z-score is -2.02 (active).

For the sequence GGACCUUUUUUGUUCAAAATT against Rasd1, the z-score was 0.157 (inactive).

In the case of CCUUUAUUUCUGUGAAUCUTT against Olfr1467, the z-score was 0.631 (inactive).

For the sequence GCUGAUUUCAUUGCAUCCGTT against Olfr483, the z-score is 2.12 (active).

Regarding CGACGAAUGUCCUGAACAUTT against Tmem106a, the z-score was -0.193 (inactive).

In the case of CGGUAGCCAUAUUAAUAUCTT against Spink2, the z-score is 0.417 (inactive).

Take GCACGACUACUUCUCAAAUTT against Prpf6: the z-score is 0.376 (inactive).

Regarding GGGACAAUGUACAUCUACUTT against Dnaaf6b, the z-score is -0.199 (inactive).

GGAGAAUUUGGAAAGUGAGTT against Rnf150: the z-score is 0.0696 (inactive).

In the case of CGUAUAAUAACUCCUUAUCTT against Hoxa1, the z-score is 2.17 (active).

On to GCGGUCUGUGGUCUUAAAUTT against She, for which the z-score was -0.449 (inactive).

As to CGCAAGUAUUUCCACCAUATT against Clk4, the z-score was -0.41 (inactive).

Turning to CAUCCCAGAGUGUUGUCUUTT against Olfr1325, the z-score was 1.97 (inactive).

Consider GGCCAAACAAGACCCAUCUTT against Ppil2, for which the z-score is -0.621 (inactive).

Regarding GGACCGUAUCCCAAAAGAUTT against Klf1, the z-score is -0.968 (inactive).

Regarding GGAUGAAGGCCAUUCAAACTT against Hnrnpd, the z-score is 2.04 (active).
